# Biological target: Glucose transporter (Leishmania mexicana) (UniProt O61059)
# Assay: ST_JUDE_LEISH: Cytotoxicity at 2uM final concentration against transgenic Leishmania Mexicana promastigotes LmGT2 that are glucose transport deficient and complemented with the L. Mexicana glucose transporter 2. Activity is measured by DNA content using SYBR green in vitro
# Format: functional
row,SMILES,inhibition [%]
1,CCc1ccc(-n2c(NC(=O)c3ccccc3)nc3ccc(S(=O)(=O)NC(C)C(C)C)cc32)cc1 (stereo not given),-1.72
2,COc1ccccc1CNc1ccnc(N2CC(Oc3ccc(F)cc3)C2)n1,-2.53
3,Cc1c(O)cccc1Nc1ccnc2ccc(C(F)(F)F)cc12,-1.33
4,O=C(Cc1c[nH]cn1)Nc1ccc(-c2cccc(-c3nc4cc(F)ccc4[nH]3)c2)cc1,2.01
5,O=C(/C=C/c1ccc(Cl)c(Cl)c1)NCCCCCCN1CCCN(C(=O)Nc2ccc(F)c(F)c2)CC1,2.39
6,Nc1ccc2[nH]cc(C3CCN(CC4CCC(NC(=O)/C=C/c5ccccc5Cl)CC4)CC3)c2n1 (stereo not given),2.48
7,O=C(NCc1ccc(F)cc1)Nc1ccc(-c2cccc(-c3nc4cc(F)ccc4[nH]3)c2)cc1,-1
8,O=C(NCCc1ccccc1F)c1ccc(N2CCN(c3ccncc3)CC2)cn1,8.65
9,N#Cc1ccc2c(c1)CCN(CCC1CCC(NC(=O)/C=C/c3ccc(Cl)c(Cl)c3)CC1)CC2 (stereo not given),6.83
10,O=C(N[C@@H](CC1CCCCC1)C(=O)NCCN1CCCCC1)c1ccc(O)c(-c2ccc(Cl)c(Cl)c2)c1,0.7
11,O=C(Nc1ccc(-c2ccccc2)cc1)Nc1ccc2c(c1)CCNCC2,-3.69
12,COc1cccc2c(NN=Cc3ccccc3F)ccnc12,2.85
13,CCOC(=O)c1ccc(OCc2ccc(-c3ccccc3)cc2)cc1,0.75
14,O=C(Nc1ccccc1)N1CCC(CN2CCOC(c3ccccc3)(c3ccccc3)C2)CC1,7.57
15,CC1CNC(c2cccc(NC(=O)Nc3cccc(C4=NC(C)CN4)c3)c2)=N1 (stereo not given),6.15
16,COc1cc(CS(C)(=O)=O)ccc1Nc1nccc(-c2c(-c3cccc(NC(=O)c4c(F)cccc4F)c3)nn3ccccc23)n1,7.36
17,CCOC(=O)NCC(=O)Nc1cccc(-c2cccc(-c3nc4cccc(C)c4[nH]3)c2)c1,1.12
18,Cc1ccc2c(OCCN3CCC(Cc4cc5c(cc4F)OCC(=O)N5)CC3)cc(F)cc2n1,3.85
19,N#Cc1ccc(C(=O)Nc2ccc(Cl)c(N3CCN(CCc4ccccc4)CC3)c2)cc1,7.85
20,COc1ccc2[nH]c(-c3ccccc3)cc(=NN=Cc3ccncc3)c2c1,5.54

row,SMILES,inhibition [%]
1,Cc1c(Cc2ccccc2Cl)cnc2nc(N)nc(N)c12,24.1
2,CC(C)NCc1ccc(-c2ccc(-c3nc4cc(C(F)(F)F)ccc4[nH]3)s2)cc1,15.3
3,CCCn1c(=N)c(C(=O)NCCc2ccccc2)cc2c(=O)n3cccc(C)c3nc21,2.32
4,COc1ccc(-c2ccc3c(-c4cccc(S(C)(=O)=O)c4)cnc(N)c3c2)cc1,0.45
5,CCOC(=O)c1cnc2c(OC)cc(OC)c(Cl)c2c1Nc1cccc(C)c1,4.43
6,Cn1cc(C2CCN(CCCCNC(=O)c3ccc(C(=O)Nc4ccc(C#N)cc4)cc3)CC2)c2ccccc21,7
7,CCOC(=O)c1ccc(NC(=O)Nc2ccc(-c3cccc(-c4nc5ccccc5[nH]4)c3)cc2)cc1,1.68
8,CNCc1ccc(-c2ccc3ccnc(N)c3c2)cc1,3.23
9,Cn1nccc1C(=O)NCCNCc1ccc(-c2ccc(-c3nc4cc(C(F)(F)F)ccc4[nH]3)cc2)cc1,4.43
10,O=C(CC1SC(N2N=C(c3cccs3)CC2c2ccccc2)=NC1=O)Nc1ccccc1F (stereo not given),3.51
11,O=C(NCCCN(Cc1ccc(F)cc1)c1ccccn1)C(c1cc2ccccc2o1)N1CCN(C(c2ccccc2)c2ccccc2)CC1 (stereo not given),1.89
12,CO/C(=C\C=C\c1cc2cc(Cl)c(Cl)cc2[nH]1)C(=O)NCCCNC12CC3CC(CC(C3)C1)C2,0.89
13,CS(=O)(=O)c1ccc(CNCc2cccc(-c3cccc(-c4nc5ccccc5[nH]4)c3)c2)cc1,-2.15
14,CCNc1cc(C(=O)N[C@@H](Cc2ccoc2)[C@H](O)CNC(C)CCCC(C)C)cc(N2CCCCS2(=O)=O)c1 (stereo not given in full),0.83
15,CS(=O)(=O)c1ccc(CCNCc2ccc(-c3cccc(-c4nc5ccccc5[nH]4)c3)cc2)cc1,-0.73
16,Cc1ccc(NC(=O)c2ccc(N3CCN(c4ccncc4)CC3)cc2)cc1F,82.4
17,CCn1c(-c2nonc2N)nc2c(C#CC(C)(C)O)ncc(OCCNCCc3ccc(OC)cc3)c21,2.23
18,Cc1cccc2nc(-c3ccc(-c4ccc(CNCCc5ccncc5)cc4)cc3)[nH]c12,10.1
19,O=C(N1CCN(c2cccc(C(F)(F)F)c2)CC1)C(Cl)(Cl)Cl,1.47
20,Cc1cccc(Nc2nc(N[C@@H]3CCCNC3)nc3cc[nH]c(=O)c23)c1,83.4

# Reference: ChEMBL document CHEMBL3433997, “St. Jude Leishmania screening dataset” (2016)
